Bioassay records deposited in PubChem BioAssay by National Center for Advancing Translational Sciences (NCATS).
Compounds with a hit are over-represented: about 6.2% of the library has one in this group of screens.
Lassa entry inh: inhibitors of Lassa virus binding or cell entry. AID 540256. Potency, µM (doses to about 37.9 µM), without a hit: at the top dose activity change, negative = inhibition, actives largely listed as inhibitors. Lassa virus pseudotype entry inhibition, cell reporter. 300,000 compounds, 1.2% hits; calls by dose curve; tested in HEK293 cells; also: potency is read from the fitted curve at half-maximal effect; nearly all actives have a fitted effect of over 50% in size
FMDV antiviral: antivirals against foot and mouth disease virus; FMDV antiviral cell-based qHTS; Potency, µM (doses to about 57.9 µM), inactives show at the top dose activity change, negative = inhibition, usual class: inhibitors; 410,000 compounds, 1.2% hits; AID 1159524; calls by dose curve; tested in HEK293T cells; also: read-out not given here; potency is read from the fitted curve at half-maximal effect; nearly all actives have a fitted effect of over 45% in size
MARV entry inh: blocks Marburg virus binding to or entry into cells; Marburg virus pseudotyped entry inhibition, cell reporter; Potency, µM (top dose mostly 37.8 µM), for the others: at the highest dose activity change, negative = inhibition, actives largely listed as inhibitors; 300,000 compounds, 1.8% hits; calls by dose curve; tested in HEK293 cells; also: potency is read from the fitted curve at half-maximal effect
HCMV inh: blocks human cytomegalovirus replication; HFF cells, HCMV-luciferase reporter, 72 h; hits give low values; activity change, negative = inhibition, % at 57.5 µM; 410,000 compounds, 4.5% hits; in the data active = activity change below about -60%; inconclusive = no clear call, values can overlap the other calls; inactive = above about -39%
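Human foreskin fibroblasts infected with luciferase-reporter HCMV at MOI 1 PFU/cell, compounds at two doses. Luciferase measured 72 h post infection; normalized to buffer-only basal and Salinomycin (10uM) controls.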
An asterisk follows results filed as active; ? = inconclusive; nt = not tested or not shown; + = active, no number; ! = a repeat was not active; [ ] = dose if it differs, or a comment. % is scaled to controls: 0 for no effect and ±100 for the full control effect.

SMILES	Lassa entry inh	FMDV antiviral	MARV entry inh	HCMV inh
Cc1cc(=O)[nH]c(N/N=C/c2c(C)oc3ccccc23)n1	23%[46.1 µM]	-23%	-11%[46.1 µM]	?
CCOc1ccccc1/C=C/c1onc(C)c1S(=O)(=O)N1CCC(C(=O)N(CC)CC)CC1	?	-16%	nt	+!
O=S1(=O)N(CCN2CC=C(c3c[nH]c4cc(F)ccc34)CC2)c2cccc3c2N1CCC3	?	0%	?	-80*
CCCCCN(C(=O)CCC(=O)OCc1ccccc1F)c1c(N)n(CCCC)c(=O)[nH]c1=O	4%	-21%	-3%	-24
COc1ccc(NC(=O)C(C2CC2)n2c(=O)c(-c3cc4ccccc4[nH]3)nc3ccccc32)cc1 (stereo unspecified)	nt	-19%	nt	-97*
Cc1cccc(-c2ocnc2C(=O)Nc2ccccc2NC(=O)c2ccccn2)c1	?	0%	?	-98*
O=C(CSC1=NCCS1)Nc1ccc2ccccc2c1	-26%	15%	19%[46.1 µM]	-30
Cc1ccc(Nc2nc(N3CCOCC3)c3ccccc3n2)cc1	?	?	?	-32
O=C(CSc1ccc2ccccc2n1)N/N=C/c1ccccc1O	nt	11%	nt	-100*
COc1ccc(/C(N)=N/OC(=O)c2c(-c3ccccc3Cl)noc2C)cc1OC	?	0%	?	-79*
Cc1c(C=C2C(=O)c3ccccc3C2=O)cc(C#N)n1C	nt	-18%	nt	nt
CNC(=O)c1cc(Oc2ccc(NC(=O)Nc3ccc(Cl)c(C(F)(F)F)c3)cc2)ccn1	nt	20µM*	nt	-100*
Cc1ccc(C)c(NC(=O)c2cc(S(=O)(=O)NCCC3=CCCCC3)ccc2F)c1	-22%[46.1 µM]	13%	nt	-34
COc1ccc(CN(C2CCCCC2C)S(=O)(=O)c2ccc(S(=O)(=O)N(C)C)cc2)cc1OC (stereo unspecified)	?	-27%	?	-79*
COc1ccc(Nc2nc(-c3cccs3)nc3ccccc23)cc1	-22%	?	?	-102*
CN(C)C(=O)CCc1ccc2c3c([nH]c2c1)[C@]1(C)[C@@H](C(=O)N2CCCCC2)C[C@H](CC(=O)NCCN2CCOCC2)C(=O)N1CC3	nt	-8%	9%	-19
C=CCC1NS(=O)(=O)OC2CCCC12 (stereo unspecified)	nt	-10%	nt	-3
O=C1NC(=S)N(c2ccccc2F)C(=O)/C1=C\c1cccs1	8%	32µM*	?	-7
COc1ccc(OC)c(C(=O)/C=C/c2cccnc2)c1	?	?	?	-100*
CCC[C@@H](CN[C@@H](CNC)C(C)C)NCCCCc1ccccc1	nt	-16%	nt	?
CCn1c(Cc2cccs2)nnc1SCC(=O)Nc1ccc(OC)c(OC)c1	-2%	-28%	-3%	-35
O=C(CCCN1C(=O)/C(=C/c2ccccc2)SC1=S)Nc1ccccc1O	7%	-23%	?	-100*
CC(C)(C)NC(=O)CN1C(=O)NC(c2ccccc2)(c2ccccc2)C1=O	1%[46.1 µM]	-13%	6%[46.1 µM]	-81*
Cc1ccc(C2(C)NC(=O)N(CC(=O)NC(=O)NC(C)(C)C)C2=O)cc1 (stereo unspecified)	2%	-18%	-5%[46.1 µM]	-4
O=C(Cc1ccc(S(=O)(=O)N2CCCCC2)s1)Nc1ccc(F)cc1F	-1%	-14%	11%	-7
SMILES	Lassa entry inh	FMDV antiviral	MARV entry inh	HCMV inh
CCc1ccc(-n2c(SCC(=O)c3ccc4c(c3)NC(=O)CO4)nc3ccccc3c2=O)cc1	?	-2%	-5%[46.1 µM]	-28
Cc1ccc(C(=O)OCC(=O)N2CCOCC2)cc1	9%	32%	8%[46.1 µM]	-23
COc1ccc(-c2[nH]c(-c3ccccc3)nc2SCC(=O)Nc2ccc3c(c2)OCCO3)cc1	?	-10%	?	?
CCOc1ccc(CN(C)C(=O)[C@H](Cc2ccccc2)NC(=O)OCc2ccccc2)cc1OC	8.9µM*	20µM*	4.5µM*	-13
O=C(Nc1nc(-c2ccccn2)cs1)c1ccc(Br)s1	?	0%	?	-99*
C[C@]12CCC(=O)C=C1CC[C@@H]1[C@@H]2CC[C@@]2(C)[C@H]1CC[C@@]21CCC(=O)O1	nt	?	nt	-33
Cc1onc(-c2c(F)cccc2Cl)c1C(=O)N1CCSCC1	22%	0%	10%[46.1 µM]	22
CCCNC(=O)c1cc2c(c(-c3cccc(-c4cc5ccccc5o4)c3)n1)[C@H](CCO)N(C(=O)NC(C)C)C2	nt	?	nt	-88*
Cc1cc(C(=O)COC(=O)c2cccc(NS(C)(=O)=O)c2)c(C)n1CC1CCCO1 (stereo unspecified)	10µM*	11µM*	5.6µM*	-27
